# From PubChem BioAssay (Tox21)
# Inconclusive results are not listed. Unmarked numbers belong to inactive results. Activity calls are given as the source filed them. Calls follow the shape of the dose curve; as a rule, active = well fitted inhibition curve with a large enough effect in the repeat runs; inconclusive = weak or mixed curves; inactive = no such curve, though single readings can be large or run the other way.
# Biological target: Cytochrome P450 1A2 (Homo sapiens) (UniProt P05177)
# Test: Cytochrome P450 Family 1 Subfamily A Member 2 (CYP1A2) small molecule antagonists: luciferase reporter qHTS assay (AID 1671199); also: nearly all actives have a fitted effect of over 50% in size
# Details: P450-Glo CYP1A2 enzyme, luciferin luminescence, 1 h; series mostly up to 53 µM; activity change, negative = inhibition: at the top concentration
# Description: National Center for Advancing Translational Sciences [NCATS]
# U.S. Environmental Protection Agency [EPA]
# National Institutes of Environmental Health Sciences [NIEHS]
# National Toxicology Program [NTP]
# U.S. Food and Drug Administration [FDA]
# Cytochrome P450 (CYP) enzymes are membrane-bound hemeproteins that play a key role in metabolism of drugs and xenobiotics. Evaluation of the effect of chemicals on CYP isozymes is useful to minimize the adverse drug reactions and toxicities in drug development process. Tox21 chemicals were tested for their effect on CYP enzyme activities by using P450-Glo (TM) screening systems (Promega Corporation, Madison, WI). These systems provide a luminescent method containing proluciferin substrates and are converted to luciferin products by CYP isozymes. The luciferin products formed are detected with a luciferin detection reagent, and the amount of light produced is proportional to CYP activity. P450-Glo (TM) CYP1A2 screening system (Catalog. No. V9770) was used to detect the compounds that interfere in CYP1A2 activity. The positive control compound used for CYP1A2 assay is furafylline (Sigma-Aldrich, St. Louis, MO).
# Tox21 Assay Protocol Summary:
# Two ul of enzyme-substrate mix was dispensed into medium binding white/solid 1536-well plates (Greiner Bio-One North America Inc., Monroe, NC) using a BioRaptr Flying Reagent Dispenser (FRD, Beckman Coulter, Brea, CA). Compounds dissolved in DMSO and positive control (furafyllline) were transferred to the assay plates at 23 nl using a Pintool station (Wako, San Diego, CA). The assay plates were incubated at room temperature for 10 min. Then 2 ul of NADPH regeneration solution was added to each well of the assay plates using an FRD and incubated at room temperature for 1 h. The reaction was stopped by adding 4 ul of detection reagent using an FRD and after 20 min incubation at room temperature the luminescence signal was measured using a ViewLux plate reader (Perkin Elmer, Shelton, CT). Data were expressed as relative luminescence units.
# % is scaled to controls: 0 for no effect and ±100 for the full control effect; potency is read from the fitted curve at half-maximal effect.
# Sequence of Cytochrome P450 1A2 (Homo sapiens) (P05177 whole entry, looked up): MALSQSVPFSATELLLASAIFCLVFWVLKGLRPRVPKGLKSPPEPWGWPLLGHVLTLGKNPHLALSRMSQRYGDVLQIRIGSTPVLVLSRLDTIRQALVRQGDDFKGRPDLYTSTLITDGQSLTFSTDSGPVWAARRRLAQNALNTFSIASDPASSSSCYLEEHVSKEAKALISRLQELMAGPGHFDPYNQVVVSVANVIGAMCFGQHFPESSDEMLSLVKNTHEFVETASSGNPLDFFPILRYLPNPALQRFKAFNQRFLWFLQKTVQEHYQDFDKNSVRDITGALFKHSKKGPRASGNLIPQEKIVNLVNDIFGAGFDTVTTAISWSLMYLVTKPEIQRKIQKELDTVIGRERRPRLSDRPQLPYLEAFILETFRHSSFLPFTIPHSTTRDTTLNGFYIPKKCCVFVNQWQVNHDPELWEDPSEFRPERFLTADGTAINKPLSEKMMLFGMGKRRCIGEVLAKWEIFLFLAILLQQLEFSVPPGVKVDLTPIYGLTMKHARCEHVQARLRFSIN
Compound,"activity change, negative = inhibition",Potency
Cc1cccc2nccnc12,-14.6% [at 115 µM],–
C=CCCCCCCCCCCCC,-10% [at 115 µM],–
CCCCCCCCCC(C)=O,-18.2% [at 115 µM],–
O=C1O[C@@H]2[C@@H](O)[C@H](O)O[C@@H]2[C@H]1O,-9.56% [at 115 µM],–
C=Cc1ccccn1,-0.279% [at 115 µM],–
CCC(C)(CCC(C)C)C(=O)O (stereo not given),-18.9% [at 115 µM],–
Cc1ccccc1N=O,–,41 µM (active)
CC(C)(C)c1nnc(NS(=O)(=O)c2ccc(N)cc2)s1,13.9%,–
CCCOC(OCCC)OCCC,-18% [at 115 µM],–
COc1ccc(-c2cc(=O)c3c(O)cc(O[C@@H]4O[C@H](CO[C@@H]5O[C@@H](C)[C@H](O)[C@@H](O)[C@H]5O)[C@@H](O)[C@H](O)[C@H]4O)cc3o2)cc1O,-7.57%,–
CC(N)C(=O)OC(C)(C)Cc1ccc(Cl)cc1 (stereo not given),–,1.38 µM (active)
O=S(=O)(O)c1ccc2cc(O)c(S(=O)(=O)O)cc2c1,-13% [at 115 µM],–
CN1C(C)(C)CCCC1(C)C,14.4%,–
O=C(Nc1ccc(Cl)c(Cl)c1)C1CC1,–,0.456 µM (active)
O=C1c2ccccc2C(=O)C1c1ccccc1,8.4%,–
O=C(O)c1ccc(Cl)cc1Cl,-25.7% [at 115 µM],–
C=C(C)C(=O)OCCNC(C)(C)C,–,35.5 µM (active)
CN(C)c1ccc(C=O)cc1,–,35.6 µM (active)
COC(=O)c1ccccc1C(=O)c1ccc(OCCN2CCCCC2)cc1,-2.97%,–
CNS(=O)(=O)CCc1ccc2[nH]cc(C3CCN(C)CC3)c2c1,8.03%,–

Compound,"activity change, negative = inhibition",Potency
N[C@@H](CCC(=O)Nc1ccc([N+](=O)[O-])cc1)C(=O)O,-14.4% [at 115 µM],–
NS(=O)(=O)c1ccc(NC(=O)CCC(=O)O)cc1,-3.46%,–
Nc1ccc(S(=O)(=O)Nc2ccc(Cl)nn2)cc1,15.6%,–
CC(=O)Nc1ccc(S(=O)(=O)Cl)cc1,0.558% [at 115 µM],–
O=C(O)Cc1cn(-c2ccccc2)nc1-c1ccc(Cl)cc1,-10.9%,–
C[C@@H](O)[C@H]1C(=O)N2C(C(=O)O)=C(SCCN=CN)C[C@H]12,-11.8%,–
O=C1CC(c2ccc(Cl)cc2)CC(=O)N1,–,27.5 µM (active)
CC(=O)c1sc(C)nc1C,-13.3% [at 115 µM],–
OCCCCC(O)CO (stereo not given),-13.9% [at 115 µM],–
COc1cc(NS(=O)(=O)c2ccc(N)cc2)nc(OC)n1,0.281%,–
CCCCC(CC)COCCO (stereo not given),–,17.8 µM (active)
CC(CC=O)CCCC(C)(C)O (stereo not given),-24.8% [at 115 µM],–
COc1nccnc1NS(=O)(=O)c1ccc(N)cc1,-7.39%,–
CN(CCOc1ccc(NS(C)(=O)=O)cc1)CCc1ccc(NS(C)(=O)=O)cc1,0.313%,–
ClCCCl,-1.31% [at 115 µM],–
BrCc1cccc(Oc2ccccc2)c1,–,39.9 µM (active)
C[C@H](N)[C@H](O)c1cccc(O)c1,10.2%,–
CCCCN,-25.9%,–
C=CC(OCC)OCC,-15% [at 115 µM],–
CCN1CCc2nc(N)oc2CC1,-15.7%,–
